{"source": "PubChem BioAssay AID720566", "about": "(Broad Institute, 2013)", "note": "Entries with a potency or affinity are not part of this list. Calls of active or inactive are those of the source.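 How the source made its calls: active means in all runs, an absorbance decrease of 25% or more of the average positive control decrease; inconclusive means runs conflict, with both active and inactive results; inactive means all runs inactive, opposite-direction effects included.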", "data": [{"target": "Protein disulfide-isomerase A6 (Homo sapiens) (UniProt Q15084)", "sequence (Q15084 whole entry, looked up)": "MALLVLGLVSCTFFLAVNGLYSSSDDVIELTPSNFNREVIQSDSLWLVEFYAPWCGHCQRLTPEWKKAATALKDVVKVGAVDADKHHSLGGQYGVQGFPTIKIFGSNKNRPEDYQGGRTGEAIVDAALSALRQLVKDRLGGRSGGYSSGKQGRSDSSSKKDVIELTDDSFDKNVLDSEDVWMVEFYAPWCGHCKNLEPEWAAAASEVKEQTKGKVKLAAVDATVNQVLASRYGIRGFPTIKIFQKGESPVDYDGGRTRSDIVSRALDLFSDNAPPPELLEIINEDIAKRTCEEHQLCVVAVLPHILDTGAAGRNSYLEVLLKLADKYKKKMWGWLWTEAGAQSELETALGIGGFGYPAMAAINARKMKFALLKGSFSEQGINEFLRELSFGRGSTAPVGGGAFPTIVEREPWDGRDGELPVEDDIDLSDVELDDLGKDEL", "test": "inhibitors of ERp5-mediated insulin aggregation, dose response, biochemical, turbidity, absorbance 650 nm, cherry-picked samples (AID 720566);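 further: negative values mean less insulin aggregation so ERp5 inhibition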", "details": "Recombinant ERp5 insulin aggregation; series mostly up to 35 µM", "values": [{"molecule": "CCn1nc(/C=C/c2ccccc2)nc2c(=O)n(C)c(=O)nc1-2", "outcome": "inactive"}, {"molecule": "Cc1cc(OCC(=O)NCc2ccc(S(N)(=O)=O)cc2)c2c3c(c(=O)oc2c1)CCC3", "outcome": "inactive"}, {"molecule": "COc1ccc(C#Cc2ccc([C@H]3[C@H](CO)N4CCCCN(C(=O)Cc5cccnc5)C[C@@H]34)cc2)cc1", "outcome": "inactive"}, {"molecule": "C[C@H](CO)N1C[C@H](C)[C@@H](CN(C)C(=O)Oc2ccc3ccccc3c2)OCc2cn(nn2)CCCC1=O", "outcome": "inactive"}]}]}
